In the assay the test system is Plasmodium falciparum Sir2 (PF13_0152, Sir2A). Nature of the assay: pfSir2 binders on small-molecule microarrays, primary screen, biochemical, small-molecule microarray, 635 nm fluorescence (AID 1098).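 Note: score merges spot fluorescence intensity with its signal-to-noise ratio.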 To be noted: small-molecule microarray binding, fluorescence 635 nm; higher = more signal.
With `C=C(CCCC)C(=O)CC[C@@H](OC(=O)c1ccccc1-c1ccccc1C(=O)O)c1ccc(CO)o1`, the composite z-score is 0.628.
The value for `O=C1c2ccccc2[C@](Cc2ccccc2I)(C(=O)O)[C@H](c2ccc(CO)cc2)N1Cc1ccccc1C(F)(F)F` was 0.674; that for `O[C@@H](Cc1ccccc1)[C@@H](/C=C/c1ccccc1)NCc1ccccc1Br` was -1.01; that for `O=C(NCc1ccccc1)[C@@H]1c2ccccc2C(=O)N(Cc2cc(F)cc(C(F)(F)F)c2)[C@H]1c1ccc(CO)cc1` was 1.09.
The value for `CCCCN1CC=CC23O[C@@H]4/C=C\CCCOC(=O)C4[C@H]2C(=O)N(C(C)CO)[C@@H]3C1=O` (stereo partly specified) was 1.62.
For `CC(C)C(CO)N1C(=O)[C@@H]2[C@H]3C(=O)OCC=C[C@H]3OC23C=CCN(c2ccc4ccccc4c2)C(=O)[C@@H]13` (stereo partly specified), the composite z-score came out at 0.233.
The value for `C=C(/C(=C/C[C@@H](OC(=O)c1ccncc1)c1ccc(CO)o1)c1cc(C(=O)OC)ccc1OC)C(C)C` was 1.32; that for `C=CC[C@@]1(C(=O)OC)N=C(c2ccc(OCCCO)cc2)O[C@@H]1c1ccccc1CN=[N+]=[N-]` was 1.55.
In the case of `[N-]=[N+]=Nc1ccccc1[C@H]1OC(c2ccc(OCCCO)cc2)=N[C@@]1(CCS(=O)(=O)c1ccccc1)C(=O)N1CCOCC1`, the composite z-score was determined as 1.5.
The value for `C=CCN1C(=O)[C@@]2(O[C@@H](CCO)[C@H]([Si](C)(C)c3ccc(OC)cc3)[C@H]2C)c2cc(N3C(=O)COc4ccccc43)ccc21` was 1.16; that for `CCCC[C@H]1OB(O)C[C@H]2C1=C(COc1ccccc1)C[C@H]1C(=O)N(Cc3ccccc3)C(=O)[C@H]12` was 0.412.

The record behind these values is PubChem BioAssay.
